Screening results deposited in PubChem BioAssay by several laboratories.
rCAG RNA binder – r(CAG) repeat RNA binding. actives 1.3% (n = 370,000). inhibition, % at 3 µM. AID 651821. TO-PRO-1 dye displacement fluorescence;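 active = inhibition above the plate cutoff, the mean of all test compounds on that plate plus 3 SD, cut at about 35% in these data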;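 also: 0% = DMSO alone and 100% = 100 µM mitoxantrone as full dye displacement; higher means more dye released from RNA so lower well fluorescence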
FAS TE block – blocks the thioesterase domain of human fatty acid synthase; P49327; AID 602261; actives 0.67% (n = 360,000); inhibition, % at 15 µM; recombinant FAS-TE, OMFH fluorogenic substrate, fluorescence endpoint;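 active = compounds whose normalised, plate-corrected inhibition of enzyme fluorescence in the single-dose primary screen is 50% or more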;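 also: 0% = DMSO with enzyme and 100% = substrate without enzyme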
NR3A LBD binder – modulates the human NR3A ligand-binding domain | NR3A LBD differential scanning fluorimetry, Tm shift; 0% = protein alone, 100% = glycine-bound protein | Tm shift relative to glycine control, % at 25 µM | actives 2.5% (n = 340,000) | AID 1259313;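 active = melting temperature shift of at least 10% of the positive control shift, at one fixed dose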
NadD block – blocks S. aureus nicotinate mononucleotide adenylyltransferase; inhibition, % at 20 µM; purified NadD enzyme, colorimetric absorbance read-out; AID 602399; actives 0.78% (n = 360,000); in the data active = inhibition above about 26%
Active calls of the source: *; . = not tested or not shown. Shown are actives, neighbours in structure and some others; about 4.3% of the full set was active somewhere.

SMILES	rCAG RNA binder	FAS TE block	NR3A LBD binder	NadD block
COC(=O)[C@]12C[C@H](CC(=O)NCC3CCCCC3)C(=O)N(CCC3=CCCCC3)C1=C[C@H](C(C)(C)C)O[C@@H]2C	1	.	.	.
CC(C)n1c(O)c(/C=C2\C=Nc3ccccc32)sc1=Nc1ccccc1	6	13	25*	-2
COc1cccc(C(=O)Nc2ccccc2)c1	-5	3	26*	-2
CCOC(=O)C1=C(O)/C(=C/c2ccc(OCC(=O)O)c(OCC)c2)SC1=Nc1ccccc1	15	-6	-1	17
N#Cc1ccccc1NC(=O)C1SC(=Nc2ccccc2)C(C(=O)Nc2ccc(Cl)cc2)=C1N (stereo unspecified)	37*	30	22*	26
COc1ccc(/C=C2\Oc3cc(OCC(=O)N4CCC[C@H]4C(=O)O)ccc3C2=O)c(OC)c1	.	-5	0	8
Cc1nc(Nc2cccc(Cl)c2)c2oc3ccccc3c2n1	5	16	36*	-4
CC1(C)CC(=O)C=C(c2ccc(COC(=O)/C=C/c3ccccc3)cc2)C1=O	4	28	.	-8
NC(=O)c1ccccc1NC(=O)Nc1cccc(Cl)c1	3	-4	28*	-3
O=C(Nc1ccc(C(O)(C(F)(F)F)C(F)(F)F)cc1)c1ccc(Cl)c([N+](=O)[O-])c1	10	49	13*	-8
CCOc1ccc(-c2cccc(NS(=O)(=O)c3cc([N+](=O)[O-])ccc3Cl)c2)nn1	40*	34	8	3
CCOC(=O)c1nn(-c2ccccc2C)c2nc(Nc3ccccc3)cc(=O)n12	2	-5	13*	-7
CCOC(=O)C(=O)Nc1nnc(SCc2ccc(F)cc2)s1	5	-11	22*	-1
CC1(C)Cc2nc(NCCCO)c(C#N)cc2CO1	0	-5	16*	3
O=C(Nc1ccon1)c1ccc(OC2CCCC2)cc1	-4	-1	23*	-2
CNc1nc(-c2ccc3c(c2)CCN3C(=O)c2cccc(F)c2)cs1	7	9	1	4
CC(=O)Nc1ccc(/C=C/c2nc(-c3ccccc3O)n[nH]2)cc1	17	0	21*	-5
Cc1ccc(C)c(NC(=S)NC(NC(=O)OCc2ccccc2)C(Cl)(Cl)Cl)c1 (stereo unspecified)	7	0	15*	0
NCC(c1ccco1)c1c[nH]c2ccccc12 (stereo unspecified)	16	-10	-3	13
O=C(O)c1ccc2c(c1)[C@@H]1C=CC[C@@H]1[C@H](c1ccccn1)N2	82*	-9	-1	10
CCOC(=O)c1cnc2ccc(C)cc2c1Sc1ccccc1	-6	19	0	2
COc1cc(/C=C2\SC(c3ccc(C)cc3)=NC2=O)cc(OC)c1O	17	-16	-17	21
CC(C)CN(C(=O)c1cc(=O)[nH]c2ccccc12)c1c(N)n(Cc2ccccc2)c(=O)[nH]c1=O	2	-7	11*	-1
N#C/C(=C\c1ccc(OCc2ccccc2)cc1)C(N)=O	0	7	12*	-2
CCOC(=O)[C@]12CCCC3=C1N(CCC3)C(=O)[C@@H](CC(=O)NCC1CCCCC1)C2	-3	.	.	.
SMILES	rCAG RNA binder	FAS TE block	NR3A LBD binder	NadD block
COc1cccc(C(=O)N/N=C2\SCC(=O)N2Cc2ccc3c(c2)OCO3)c1	-3	0	-2	3
N#Cc1c(-c2ccccc2)cc(C2CC2)nc1SCC(=O)O	14	-8	-1	1
CCOC(=O)c1c(N)sc(N)c1C(=O)OCC	9	-14	-4	6
CSc1cccc(NC(=O)/C=C/c2cccc(Cl)c2)c1	7	30	67*	-5
Cc1ccc(-c2nnc3n2N=C(c2ccc(-c4ccccc4)cc2)CS3)cc1	10	.	.	.
O=c1ccn([C@@H]2O[C@H](CNCc3ccc(-c4cc(C(F)(F)F)ccc4Cl)o3)[C@@H](O)[C@H]2O)c(=O)[nH]1	0	-6	17*	1
O=C(CC(=O)N/N=C\c1ccccc1)NCCc1ccccc1	-2	-2	1	-3
C[C@@H]1OC(c2ccccc2)N(C)[C@H]2C[C@H]3c4[nH]c5cccc(-c6ccccc6)c5c4CCN3C[C@@H]12 (stereo partly specified)	9	.	.	.
CCOc1ccc(-n2c(SCC(=O)Nc3cc4oc5ccccc5c4cc3OC)nnc2-c2cccc(Cl)c2)cc1	7	.	.	.
CCOc1ccc(N(C)S(=O)(=O)c2ccc(-c3ccc(=O)[nH]n3)s2)cc1	9	-8	-3	13
CCCC1=NN2C(=N)/C(=C\c3cc(C)n(-c4cccc(C)c4)c3C)C(=O)N=C2S1	5	-7	-16	53*
CCOC(=O)Cc1c(C)nc2c(C#N)c[nH]n2c1=O	5	-10	0	0
COC(=O)[C@]1(CC(C)C)NC=C(C(=O)c2ccccc2)[C@@H]1c1cccs1	12	.	.	.
Cc1ccc(CNC(=S)NC2CCCCC2)cc1	-2	6	-1	7
CC(C)(C)OC(=O)/C=C/[C@H](CCCCl)Sc1ccc(C(C)(C)C)cc1	1	.	.	.
O=C(Nc1cccc(C(F)(F)F)c1)C1(c2ccccc2)CC1	0	10	12*	-2
COC(=O)[C@@]12CCCCC3=C1N(CCC3)C(=O)[C@H]2CC(=O)NCc1cccs1	0	.	.	.
COc1cc(C(=O)N2C[C@H]3CC[C@H]2C3)ccc1OC1CCN(C(C)=O)CC1	-7	-6	13*	-5
O=C(CSc1nc2ccccc2s1)Nc1ccc2c(c1)OCO2	2	23	14*	-6
O=C(Nc1cccc(C(F)(F)F)c1)c1cccc(NS(=O)(=O)c2ccc(Br)c(C(=O)O)c2)c1	13	-2	-5	3
O=C(Nc1sc2c(c1C(=O)O)CCC2)c1ccccc1Cl	12	-4	-1	-6
CN(C(=O)c1cccc(C(=O)N(C)c2ccccc2)c1)c1ccccc1	-6	0	-7	1
CCOc1ccc(-c2n[nH]c(C)c2Oc2ccc(OC)cc2)c(O)c1	10	-32	12*	-2
CC(C)N1Cc2nnn(Cc3ccccc3)c2-c2cc(F)ccc2S1(=O)=O	-2	.	.	.
CCOc1ccc(C(=O)NCCCCNC(=O)c2ccc(OCC)cc2)cc1	-3	-11	15*	1
SMILES	rCAG RNA binder	FAS TE block	NR3A LBD binder	NadD block
CCOC(=O)[C@@]12CCC3=C1N(CCC3)C(=O)[C@H](CC(=O)N1CCC(c3ccccc3)CC1)C2	2	.	.	.
N#Cc1cccc(NC(=O)CSc2n[nH]c(=O)[nH]c2=O)c1	2	-4	1	0
CCn1cc(Cl)c(C(=O)N2N=C(c3ccc4ccccc4c3)CC2c2ccccc2O)n1 (stereo unspecified)	10	18	1	35*
CC1(C)SC(=S)N(/N=C/c2ccccc2)C1N(O)C(=O)Nc1ccc([N+](=O)[O-])cc1 (stereo unspecified)	11	-183	14*	9
COCCCN1C(=O)[C@H](CC(=O)N2CCN(C(=O)c3ccco3)CC2)[C@]2(C(=O)OC)CCCCC=C12	3	.	.	.
C=CCc1cccc2cc(C(=O)Nc3ccccc3C(=O)O)c(=O)oc12	38*	-2	0	4
O=C1/C(=C/c2ccccc2)SC(=S)N1CC(=O)N1CCCCC1c1cccnc1 (stereo unspecified)	4	1	-1	45*
